Source: the supplement of paper PMC11732987, “Enantioselective OTUD7B fragment discovery through chemoproteomics screening and high-throughput optimisation” (Communications Chemistry, 2025)

Tests used:
Experiment in all cases: log2 ratio of Biotin-Ahx-Ub-VS probe labelling (fragment/DMSO); higher = less target engagement (more negative = stronger competition), active = hit call of the paper (q ≤ 0.05, log2 ratio ≤ -1)
Settings in all cases: compound concentration: 200 uM; treatment time: 3 h
ALG13 = target: T1, ALG13 (UniProt Q9NP73)
T1 sequence (whole entry): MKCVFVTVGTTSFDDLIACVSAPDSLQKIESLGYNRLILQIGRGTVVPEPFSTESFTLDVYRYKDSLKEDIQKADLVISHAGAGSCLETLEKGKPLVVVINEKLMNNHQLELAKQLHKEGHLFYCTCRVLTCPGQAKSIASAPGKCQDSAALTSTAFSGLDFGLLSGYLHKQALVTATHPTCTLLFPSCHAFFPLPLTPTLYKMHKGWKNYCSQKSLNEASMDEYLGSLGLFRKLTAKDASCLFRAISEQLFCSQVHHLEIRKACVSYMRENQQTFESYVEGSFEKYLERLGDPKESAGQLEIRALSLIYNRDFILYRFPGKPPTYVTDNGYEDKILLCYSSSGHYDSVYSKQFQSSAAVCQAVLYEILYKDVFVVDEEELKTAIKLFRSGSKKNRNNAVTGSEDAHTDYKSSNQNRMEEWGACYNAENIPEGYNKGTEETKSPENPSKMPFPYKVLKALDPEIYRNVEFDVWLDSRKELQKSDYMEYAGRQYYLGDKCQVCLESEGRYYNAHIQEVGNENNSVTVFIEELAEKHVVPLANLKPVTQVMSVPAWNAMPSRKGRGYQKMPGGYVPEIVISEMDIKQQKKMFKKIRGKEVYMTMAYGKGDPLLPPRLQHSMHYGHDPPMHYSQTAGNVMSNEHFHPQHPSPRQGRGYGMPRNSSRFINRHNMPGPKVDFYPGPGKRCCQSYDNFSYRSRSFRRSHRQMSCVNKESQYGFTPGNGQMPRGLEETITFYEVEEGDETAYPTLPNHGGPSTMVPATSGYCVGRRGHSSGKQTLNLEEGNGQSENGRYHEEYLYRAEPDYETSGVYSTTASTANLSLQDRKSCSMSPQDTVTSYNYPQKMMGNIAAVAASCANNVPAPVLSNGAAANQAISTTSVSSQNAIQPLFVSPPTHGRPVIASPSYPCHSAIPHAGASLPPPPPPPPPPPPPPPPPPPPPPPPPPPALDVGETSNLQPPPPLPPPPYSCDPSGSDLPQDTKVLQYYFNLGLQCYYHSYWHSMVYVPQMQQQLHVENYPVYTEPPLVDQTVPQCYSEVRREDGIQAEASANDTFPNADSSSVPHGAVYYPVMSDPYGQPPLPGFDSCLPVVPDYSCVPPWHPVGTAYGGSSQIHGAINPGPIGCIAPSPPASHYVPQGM
Summary of the method: (§1)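 Using Biotin-Ahx-Ub-VS at 0.5 µM final for 1 h, DUBs were labelled in HEK293T lysate (495 µg per sample) that had first been treated in triplicate with fragment at 200 µM or vehicle for 3 h. NeutrAvidin enrichment, LysC and trypsin digestion and diaPASEF LC-MS/MS followed. Spectronaut label-free quantities were global-median-normalised. Values are average log2 fragment/vehicle ratios by unpaired t-test, using proteins with ≥2 unique peptides.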

ATXN3 = ATXN3 (UniProt P54252)
Chain of ATXN3 (P54252 whole entry): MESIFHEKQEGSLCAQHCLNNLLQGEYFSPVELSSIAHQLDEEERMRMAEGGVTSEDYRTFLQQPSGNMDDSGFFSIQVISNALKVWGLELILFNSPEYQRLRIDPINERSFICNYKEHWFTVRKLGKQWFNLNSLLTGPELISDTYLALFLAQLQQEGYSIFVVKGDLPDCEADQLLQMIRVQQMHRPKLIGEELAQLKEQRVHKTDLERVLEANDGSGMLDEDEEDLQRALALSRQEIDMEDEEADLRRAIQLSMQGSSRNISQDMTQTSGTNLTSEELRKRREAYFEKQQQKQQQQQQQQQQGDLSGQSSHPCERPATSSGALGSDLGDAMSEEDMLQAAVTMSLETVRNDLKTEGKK
Summary of the method: as §1

BAP1 = target: T2, BAP1 (UniProt Q92560)
T2 sequence (whole entry): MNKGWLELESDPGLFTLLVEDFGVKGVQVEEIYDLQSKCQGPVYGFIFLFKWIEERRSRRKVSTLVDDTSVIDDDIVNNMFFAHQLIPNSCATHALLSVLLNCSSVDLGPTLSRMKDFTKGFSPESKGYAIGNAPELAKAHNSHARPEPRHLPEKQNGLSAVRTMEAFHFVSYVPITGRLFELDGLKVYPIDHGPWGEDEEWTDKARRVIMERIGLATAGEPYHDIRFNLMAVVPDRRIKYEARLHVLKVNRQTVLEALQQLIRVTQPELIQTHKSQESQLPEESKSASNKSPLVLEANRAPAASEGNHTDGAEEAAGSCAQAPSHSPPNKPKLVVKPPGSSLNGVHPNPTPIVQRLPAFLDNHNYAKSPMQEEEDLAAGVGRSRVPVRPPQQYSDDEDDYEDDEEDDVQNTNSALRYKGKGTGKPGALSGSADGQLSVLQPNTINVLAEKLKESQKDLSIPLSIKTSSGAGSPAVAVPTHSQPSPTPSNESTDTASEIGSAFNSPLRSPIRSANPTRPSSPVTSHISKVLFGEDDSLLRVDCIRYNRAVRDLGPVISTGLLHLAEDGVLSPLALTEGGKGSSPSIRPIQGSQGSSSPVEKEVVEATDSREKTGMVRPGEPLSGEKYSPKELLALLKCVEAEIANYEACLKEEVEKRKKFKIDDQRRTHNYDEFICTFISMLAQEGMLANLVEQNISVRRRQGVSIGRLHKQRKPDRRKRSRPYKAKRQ
Summary of the method: as §1

EIF3F = EIF3F (UniProt O00303)
Chain of EIF3F (O00303 whole entry): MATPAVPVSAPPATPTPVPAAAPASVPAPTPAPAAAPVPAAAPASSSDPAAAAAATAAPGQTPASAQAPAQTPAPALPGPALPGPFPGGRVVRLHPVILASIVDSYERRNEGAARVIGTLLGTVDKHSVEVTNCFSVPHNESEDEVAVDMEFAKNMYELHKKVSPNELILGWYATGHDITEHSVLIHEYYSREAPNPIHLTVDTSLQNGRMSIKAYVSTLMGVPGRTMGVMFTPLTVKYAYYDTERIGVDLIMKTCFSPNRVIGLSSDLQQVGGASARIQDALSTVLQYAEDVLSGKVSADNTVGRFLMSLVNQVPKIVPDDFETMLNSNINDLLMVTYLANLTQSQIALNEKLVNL
Summary of the method: as §1

EIF3H = EIF3H (UniProt O15372)
Chain of EIF3H (O15372 whole entry): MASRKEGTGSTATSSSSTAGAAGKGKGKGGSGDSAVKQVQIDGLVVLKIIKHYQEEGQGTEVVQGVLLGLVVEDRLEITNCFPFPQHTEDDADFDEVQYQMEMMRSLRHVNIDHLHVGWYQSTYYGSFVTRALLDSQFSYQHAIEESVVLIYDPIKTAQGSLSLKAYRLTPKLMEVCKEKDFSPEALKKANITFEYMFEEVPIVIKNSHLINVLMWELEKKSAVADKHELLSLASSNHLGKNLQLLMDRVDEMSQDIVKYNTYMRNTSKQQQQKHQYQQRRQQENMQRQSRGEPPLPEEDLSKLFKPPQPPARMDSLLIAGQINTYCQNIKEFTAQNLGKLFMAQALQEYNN
Summary of the method: as §1

FAM105A = target: T3, FAM105A (UniProt Q9NUU6)
T3 sequence (whole entry): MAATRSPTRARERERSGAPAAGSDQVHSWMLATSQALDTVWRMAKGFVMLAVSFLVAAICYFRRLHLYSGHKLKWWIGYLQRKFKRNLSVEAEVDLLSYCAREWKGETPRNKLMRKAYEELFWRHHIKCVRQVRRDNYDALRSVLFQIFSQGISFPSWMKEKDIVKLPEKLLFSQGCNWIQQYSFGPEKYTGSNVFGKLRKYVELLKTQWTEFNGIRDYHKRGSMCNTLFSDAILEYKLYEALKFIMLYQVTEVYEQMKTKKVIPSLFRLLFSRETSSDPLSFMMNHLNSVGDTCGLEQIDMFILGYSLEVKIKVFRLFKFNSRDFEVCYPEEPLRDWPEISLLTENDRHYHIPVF
Summary of the method: as §1

OTUB1 = OTUB1 (UniProt Q96FW1)
Chain of OTUB1 (Q96FW1 whole entry): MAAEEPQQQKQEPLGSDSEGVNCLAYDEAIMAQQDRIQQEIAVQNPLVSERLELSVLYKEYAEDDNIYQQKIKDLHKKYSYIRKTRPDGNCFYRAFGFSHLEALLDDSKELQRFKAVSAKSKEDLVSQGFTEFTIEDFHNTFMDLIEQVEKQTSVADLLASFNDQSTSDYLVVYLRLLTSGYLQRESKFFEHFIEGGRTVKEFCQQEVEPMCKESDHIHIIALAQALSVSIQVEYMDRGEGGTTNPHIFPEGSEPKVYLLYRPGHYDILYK
Summary of the method: as §1

OTUD4 = target: T4, OTUD4 (UniProt Q01804)
T4 sequence (whole entry): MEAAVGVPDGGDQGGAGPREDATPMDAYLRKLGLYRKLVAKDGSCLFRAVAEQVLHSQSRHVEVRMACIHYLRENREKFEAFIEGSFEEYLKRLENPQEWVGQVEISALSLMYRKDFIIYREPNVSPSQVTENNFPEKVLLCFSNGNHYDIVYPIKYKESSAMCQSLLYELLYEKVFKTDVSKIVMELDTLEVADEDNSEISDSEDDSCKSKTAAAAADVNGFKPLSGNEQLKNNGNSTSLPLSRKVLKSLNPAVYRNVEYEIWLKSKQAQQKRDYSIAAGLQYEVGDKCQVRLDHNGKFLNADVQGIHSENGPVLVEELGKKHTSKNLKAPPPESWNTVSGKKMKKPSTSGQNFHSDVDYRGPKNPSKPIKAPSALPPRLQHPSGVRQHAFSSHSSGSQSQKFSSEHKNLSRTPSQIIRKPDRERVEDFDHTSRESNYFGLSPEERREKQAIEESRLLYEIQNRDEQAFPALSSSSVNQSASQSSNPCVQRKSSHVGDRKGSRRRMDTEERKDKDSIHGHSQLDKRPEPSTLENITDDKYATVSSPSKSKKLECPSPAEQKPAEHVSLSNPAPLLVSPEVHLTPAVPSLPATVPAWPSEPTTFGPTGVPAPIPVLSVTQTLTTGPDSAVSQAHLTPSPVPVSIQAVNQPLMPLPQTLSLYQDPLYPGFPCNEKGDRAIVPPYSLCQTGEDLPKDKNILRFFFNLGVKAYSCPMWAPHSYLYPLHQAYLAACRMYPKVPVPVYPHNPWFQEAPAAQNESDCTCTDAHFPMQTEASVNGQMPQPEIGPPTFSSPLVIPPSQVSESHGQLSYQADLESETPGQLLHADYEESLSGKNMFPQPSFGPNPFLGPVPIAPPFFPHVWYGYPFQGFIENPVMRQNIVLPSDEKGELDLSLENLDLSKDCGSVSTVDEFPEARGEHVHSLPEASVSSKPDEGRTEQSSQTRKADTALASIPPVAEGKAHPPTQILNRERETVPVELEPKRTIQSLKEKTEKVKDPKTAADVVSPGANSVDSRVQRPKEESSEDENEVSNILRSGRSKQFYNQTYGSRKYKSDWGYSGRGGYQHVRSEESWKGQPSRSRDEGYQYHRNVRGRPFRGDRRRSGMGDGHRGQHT
Summary of the method: as §1

OTUD5 = target: T5, OTUD5 (UniProt Q96G74)
T5 sequence (whole entry): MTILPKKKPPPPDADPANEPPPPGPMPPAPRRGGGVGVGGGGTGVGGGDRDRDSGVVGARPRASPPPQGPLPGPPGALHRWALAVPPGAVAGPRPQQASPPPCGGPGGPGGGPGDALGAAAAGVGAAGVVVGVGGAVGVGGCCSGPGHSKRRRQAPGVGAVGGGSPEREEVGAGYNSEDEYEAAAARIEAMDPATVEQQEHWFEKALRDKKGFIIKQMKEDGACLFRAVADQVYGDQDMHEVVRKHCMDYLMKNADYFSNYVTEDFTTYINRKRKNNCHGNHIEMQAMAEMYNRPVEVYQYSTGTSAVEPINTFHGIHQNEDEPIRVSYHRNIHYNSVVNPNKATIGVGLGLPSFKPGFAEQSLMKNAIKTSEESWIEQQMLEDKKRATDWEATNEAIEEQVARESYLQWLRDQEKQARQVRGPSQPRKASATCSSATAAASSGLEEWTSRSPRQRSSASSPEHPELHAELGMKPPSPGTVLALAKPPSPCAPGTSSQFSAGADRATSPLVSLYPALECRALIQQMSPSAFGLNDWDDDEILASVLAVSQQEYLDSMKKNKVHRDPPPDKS
Summary of the method: as §1

Measured: log2 ratio of Biotin-Ahx-Ub-VS probe labelling

Cl.O=C(CN1CCN(C(=O)CCl)CC1)Nc1ccc(F)cc1
inactive: ALG13 -0.446 | ATXN3 -0.144 | BAP1 -0.159 | EIF3F -0.203 | EIF3H 0.305 | FAM105A -0.0798 | OTUB1 0.137 | OTUD4 0.146 | OTUD5 -0.0696
